In PubChem BioAssay (NCATS) one finds Z-AUC, Potency and outcome data, which are given here for 29 compounds.

Assay [1] is described as follows: qHTS drug screen for cell cycle checkpoint inhibitors in PARPi-resistant BRCA-mutant ovarian cancer cell lines. (AID 1963452). The conditions noted are these: PEO1/OlaR viability, CellTiter-Glo luminescence, 96 h, stronger effect = lower value. The method in brief:
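PEO1, PEO4 and PEO1/OlaR ovarian cancer cells, 600 per well, exposed 96 h at 37C to a dilution series. Viability read by CellTiter-Glo luminescence, normalized to DMSO and empty wells; activity summarized as Z-AUC.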
In general terms: In qHTS, concentration-response curves come from the screen itself.

Assay [2] has as its target Cytochrome P450 1A2 (Homo sapiens) (UniProt P05177). Kind of assay: qHTS for inhibitors of CYPIA2 against the NCATS DSHEA and TCM libraries (AID 1919976; active means well fitted curve in the direction sought with a large enough effect; an effect the other way counts as inactive or inconclusive; further: potency means the concentration at half of the fitted maximal effect). The settings on record: recombinant CYP1A2 enzyme activity, luminescence. The method in brief: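 Furafylline served as the plate control. Compounds met CYP1A2 and pro-luciferin substrate 15 min before NADPH regeneration solution (1x) was added; after 30-45 min at RT, P450-Glo reagent was added for 30 min and luminescence was measured.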

The nature of assay [3]: Dual reporter qHTS for agonist of Pregnane X Receptor (hPXR) against the NCATS DSHEA and TCM libraries: Fluorescence readout (AID 1920058; active means well fitted curve in the direction sought with a large enough effect; an effect the other way counts as inactive or inconclusive; further: 0% is about no effect). The settings on record: PXR dual reporter cells; series mostly up to 40 µM. In a few lines: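 In this qHTS counter-read, reporter-bearing HepG2 cells in charcoal-stripped serum received substances for approximately 24 h before viability was assessed fluorometrically with CellTiter-Fluor.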

Assay [4] deals with Nuclear receptor subfamily 1 group I member 2 (Homo sapiens) (UniProt O75469). Kind of assay: Dual reporter qHTS for agonist of Pregnane X Receptor (hPXR) against the NCATS DSHEA and TCM libraries: Luminescence readout (AID 1920059; active means well fitted curve in the direction sought with a large enough effect; an effect the other way counts as inactive or inconclusive; further: 0% is about no effect). The conditions noted are these: hPXR dual reporter cells, luciferase luminescence agonist; series mostly up to 40 µM. The method in brief:
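hPXR-Luc HepG2 cells, 2000/well in 5% charcoal-stripped FBS medium, attached 5 h, then exposed 24 h at 37C to compounds. Viability by CellTiter-Fluor, then luciferase luminescence with ONE-Glo.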

Assay [5] has the same target. Kind of assay: Dual reporter qHTS for antagonist of Pregnane X Receptor (hPXR) against the NCATS DSHEA and TCM libraries: Luminescence Readout (AID 1920060; active means well fitted curve in the direction sought with a large enough effect; an effect the other way counts as inactive or inconclusive;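 further: HepG2 cells carrying hPXR luciferase reporter stimulated with rifampicin at 2 µM; 0% is about no effect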). The conditions noted are these: hPXR dual reporter cells, luciferase luminescence, antagonist mode; series mostly up to 40 µM. In a few lines:
(§1)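 hPXR-Luc HepG2 cells exposed 24 h at 37 C to compounds with 2 uM rifampicin in antagonist mode; luciferase luminescence measured by ONE-Glo, with CellTiter-Fluor viability read beforehand.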

The nature of assay [6]: Dual reporter qHTS for antagonist of Pregnane X Receptor (hPXR) against the NCATS DSHEA and TCM libraries: Fluorescence Readout (AID 1920061; active means well fitted curve in the direction sought with a large enough effect; an effect the other way counts as inactive or inconclusive; further: 0% is about no effect). The settings on record: PXR dual reporter cells, antagonist mode; series mostly up to 40 µM. The method in brief:
as §1

Setting [7] is: measured here: PEO1 parental Z-AUC.

The structures appear in SMILES notation. Records with an inconclusive call do not appear. The source made the active and inactive calls. Unless noted, the call rests on the fitted dose curve.

Nuclear receptor subfamily 1 group I member 2 (Homo sapiens), sequence (O75469 whole entry, looked up): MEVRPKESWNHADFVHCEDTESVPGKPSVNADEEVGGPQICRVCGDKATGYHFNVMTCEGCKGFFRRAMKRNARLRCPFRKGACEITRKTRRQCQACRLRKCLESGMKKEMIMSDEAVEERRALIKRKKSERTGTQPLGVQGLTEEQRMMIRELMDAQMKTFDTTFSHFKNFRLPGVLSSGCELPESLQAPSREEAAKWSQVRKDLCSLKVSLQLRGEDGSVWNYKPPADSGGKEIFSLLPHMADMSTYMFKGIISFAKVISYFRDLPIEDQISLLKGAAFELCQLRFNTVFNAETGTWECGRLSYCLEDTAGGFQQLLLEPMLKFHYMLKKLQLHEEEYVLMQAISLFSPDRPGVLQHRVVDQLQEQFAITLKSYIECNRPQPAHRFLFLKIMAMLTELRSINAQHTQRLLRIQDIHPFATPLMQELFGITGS
Cytochrome P450 1A2 (Homo sapiens), sequence (P05177 whole entry, looked up): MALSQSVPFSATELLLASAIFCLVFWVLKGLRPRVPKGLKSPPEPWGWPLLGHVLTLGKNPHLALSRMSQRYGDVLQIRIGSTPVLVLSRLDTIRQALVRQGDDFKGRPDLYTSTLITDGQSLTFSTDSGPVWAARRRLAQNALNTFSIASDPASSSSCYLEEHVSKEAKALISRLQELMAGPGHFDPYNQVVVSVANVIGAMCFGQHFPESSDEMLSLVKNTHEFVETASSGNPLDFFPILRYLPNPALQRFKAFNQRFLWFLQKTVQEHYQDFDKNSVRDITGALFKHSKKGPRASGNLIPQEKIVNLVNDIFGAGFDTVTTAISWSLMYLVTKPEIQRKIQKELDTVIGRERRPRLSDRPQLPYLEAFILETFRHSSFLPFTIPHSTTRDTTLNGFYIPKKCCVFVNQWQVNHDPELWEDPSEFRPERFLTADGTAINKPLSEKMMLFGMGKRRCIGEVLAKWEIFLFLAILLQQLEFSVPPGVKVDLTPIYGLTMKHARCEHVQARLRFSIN

On to `C[C@H](Cc1ccc(O)c(O)c1)[C@@H](C)Cc1ccc(O)c(O)c1`, for which the Z-AUC in assay [1] is 1.18 (inactive); in assay [1] (setting [7]), 0.707; in assay [1] (measured here: PEO4 Z-AUC), 0.729.

`Cc1cc(O)c2c(c1)C(=O)c1cc(O)cc(O)c1C2=O`: in assay [2], the Potency was 8.91 µM (active). Besides, the result in assay [3], in assay [4], in assay [5] and in assay [6] was inactive. Also, the Z-AUC in assay [1] was 0.333 (inactive); in assay [1] (setting [7]) it was 0.799; in assay [1] (measured here: PEO4 Z-AUC), 0.55.

As for `Nc1ncn([C@H]2C[C@H](O)[C@@H](CO)O2)c(=O)n1`, the figures for the Z-AUC in assay [1], in assay [1] (setting [7]) and in assay [1] (measured here: PEO4 Z-AUC) were 1.63 (inactive), -0.11 and -0.207, respectively.

Take `Nc1nc(N)c(N=O)c(OCC2CCCCC2)n1`: the Z-AUC is -0.0306 (inactive) in assay [1], 0.757 in assay [1] (setting [7]) and 0.22 in assay [1] (measured here: PEO4 Z-AUC).

Take `Clc1ccc(C(Cn2ccnc2)OCc2ccc(Sc3ccccc3)cc2)c(Cl)c1` (configuration not stated): the Z-AUC was -1.08 (inactive) in assay [1], -0.535 in assay [1] (setting [7]) and -0.326 in assay [1] (measured here: PEO4 Z-AUC).

Consider `O=C(NOCC1CC1)c1ccc(F)c(F)c1Nc1ccc(I)cc1Cl`, for which the Z-AUC in assay [1] is 0.682 (inactive); in assay [1] (setting [7]), -0.295; in assay [1] (measured here: PEO4 Z-AUC) it was 0.149.

Take `CN(C)C(=O)[C@H](O)[C@H](Cc1ccccc1)NC(=O)c1cc2cc(Cl)ccc2[nH]1`: the Z-AUC in assay [1] was -0.181 (inactive); in assay [1] (setting [7]), 0.139; in assay [1] (measured here: PEO4 Z-AUC) it was -0.0271.

With `Nc1nc(OCc2ccccc2)c2[nH]cnc2n1`, the Z-AUC was 0.131 (inactive) in assay [1], 0.393 in assay [1] (setting [7]) and 0.209 in assay [1] (measured here: PEO4 Z-AUC).

Take `CCN(CC)C(=S)SSC(=S)N(CC)CC`: the Z-AUC in assay [1] was 0.318 (inactive); in assay [1] (setting [7]), 0.214; in assay [1] (measured here: PEO4 Z-AUC), 0.454.

For `CCCS(=O)c1ccc2nc(NC(=O)OC)[nH]c2c1` (configuration not stated), the Z-AUC in assay [1] was -0.279 (inactive); in assay [1] (setting [7]), -0.314; in assay [1] (measured here: PEO4 Z-AUC), 0.468.

Take `COc1cc2c(N3CCN(C(=O)Nc4ccc(OC(C)C)cc4)CC3)ncnc2cc1OCCCN1CCCCC1`: the Z-AUC in assay [1] is 1.04 (inactive); in assay [1] (setting [7]), 0.804; in assay [1] (measured here: PEO4 Z-AUC), 1.1.

For `O=C(CCc1ccc(O)cc1)c1c(O)cc(O)cc1O`, the Z-AUC in assay [1] is -0.868 (inactive); in assay [1] (setting [7]) it was -0.361; in assay [1] (measured here: PEO4 Z-AUC), -0.52.

As for `COc1cc(Nc2c(C#N)cnc3cc(OCCCN4CCN(C)CC4)c(OC)cc23)c(Cl)cc1Cl`, the Z-AUC was 0.106 (inactive) in assay [1], 0.26 in assay [1] (setting [7]) and 0.9 in assay [1] (measured here: PEO4 Z-AUC).

In the case of `Cc1ccc(Nc2nccc(N(C)c3ccc4c(C)n(C)nc4c3)n2)cc1S(N)(=O)=O`, the Z-AUC in assay [1] was 1.07 (inactive); in assay [1] (setting [7]), 0.627; in assay [1] (measured here: PEO4 Z-AUC) it was 0.955.

`O=C(NCC1CCCCN1)c1cc(OCC(F)(F)F)ccc1OCC(F)(F)F` (configuration not stated): the figures for the Z-AUC in assay [1], in assay [1] (setting [7]) and in assay [1] (measured here: PEO4 Z-AUC) were -0.39 (inactive), -0.839 and -1.07, respectively.

As to `CN(C)c1ccc(O)c2c1C[C@H]1C[C@H]3[C@H](N(C)C)C(=O)C(C(N)=O)=C(O)[C@@]3(O)C(=O)C1=C2O`, the Z-AUC was 0.306 (inactive) in assay [1], 0.206 in assay [1] (setting [7]) and 0.369 in assay [1] (measured here: PEO4 Z-AUC).

On to `O=C(c1ccccc1)c1ccc2n1CCC2C(=O)O` (configuration not stated), for which the figures for the Z-AUC in assay [1], in assay [1] (setting [7]) and in assay [1] (measured here: PEO4 Z-AUC) were 1.02 (inactive), 0.719 and 0.897, respectively.

Consider `O=Nc1c(-c2c(O)[nH]c3cc(Br)ccc23)[nH]c2ccccc12`, for which the values for the Z-AUC in assay [1], in assay [1] (setting [7]) and in assay [1] (measured here: PEO4 Z-AUC) were -0.607 (inactive), -0.18 and -0.803, respectively.

Consider `CC(C)c1ccc2c(c1)c(SC(C)(C)C)c(CC(C)(C)C(=O)O)n2Cc1ccc(Cl)cc1`, for which the Z-AUC was 1.24 (inactive) in assay [1], 0.791 in assay [1] (setting [7]) and 0.661 in assay [1] (measured here: PEO4 Z-AUC).

For the compound `NCCCCNCCCN`, the results for the Z-AUC in assay [1], in assay [1] (setting [7]) and in assay [1] (measured here: PEO4 Z-AUC) were 0.434 (inactive), 1.13 and 0.641, respectively.

With `Cc1ccc(S(=O)(=O)NC(=O)NN2CC3CCCC3C2)cc1` (configuration not stated), the results for the Z-AUC in assay [1], in assay [1] (setting [7]) and in assay [1] (measured here: PEO4 Z-AUC) were 1.31 (inactive), 0.956 and 1.09, respectively.

Consider `S=c1nc[nH]c2nc[nH]c12`, for which the figures for the Z-AUC in assay [1], in assay [1] (setting [7]) and in assay [1] (measured here: PEO4 Z-AUC) were -0.8 (inactive), -0.506 and -0.594, respectively.

Take `O=c1cc(N2CCOCC2)oc2c(-c3ccccc3)cccc12`: the Z-AUC in assay [1] is 0.98 (inactive); in assay [1] (setting [7]), 0.743; in assay [1] (measured here: PEO4 Z-AUC), 0.809.

For the compound `Cc1cccc(-c2[nH]ncc2-c2ccc3ncccc3n2)n1`, the Z-AUC was -0.435 (inactive) in assay [1], 0.556 in assay [1] (setting [7]) and 0.305 in assay [1] (measured here: PEO4 Z-AUC).

For the compound `Oc1ccc2ccccc2c1SSc1c(O)ccc2ccccc12`, the Z-AUC in assay [1] is -0.118 (inactive); in assay [1] (setting [7]) it was 0.665; in assay [1] (measured here: PEO4 Z-AUC) it was 0.501.

Consider `Cc1cc(Cl)ccc1OCCCC(=O)NO`, for which the Z-AUC in assay [1] was 0.502 (inactive); in assay [1] (setting [7]), 0.403; in assay [1] (measured here: PEO4 Z-AUC), 0.182.

`COc1ccccc1N1CCN(CCN(C(=O)C2CCCCC2)c2ccccn2)CC1`: the Z-AUC in assay [1] was 0.61 (inactive); in assay [1] (setting [7]), 0.37; in assay [1] (measured here: PEO4 Z-AUC) it was 0.876.

Consider `Clc1ccc2c(N3CCN(CCCN4CCN(c5ccnc6cc(Cl)ccc56)CC4)CC3)ccnc2c1`, for which the Z-AUC in assay [1] was 0.751 (inactive); in assay [1] (setting [7]), 0.492; in assay [1] (measured here: PEO4 Z-AUC) it was 0.795.

Take `Oc1ccc(-c2nc(-c3ccc(F)cc3)c(-c3ccncc3)[nH]2)cc1`: the Z-AUC in assay [1] was 1.12 (inactive); in assay [1] (setting [7]), -0.0618; in assay [1] (measured here: PEO4 Z-AUC), 0.0892.
